DRD3 antagonist = qHTS of D3 Dopamine Receptor Antagonist: qHTS; D(3) dopamine receptor (Homo sapiens), P35462; D3R cells, DiscoveRx beta-arrestin luminescence, antagonist mode; stronger effect = lower value; max response, negative = inhibition, %; 2.5% of 360,000 active; in the data active = max response below about -50%; inconclusive = no clear call, values can overlap the other calls; note: % is set by controls: 0 for no effect and ±100 for the full control effect
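Cells expressing the human receptor were seeded at 1500 cells/well, incubated overnight at 37 degrees C in 5% CO2, then exposed to library compounds with dopamine controls for 90 minutes at 37 degrees C before luminescent detection.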
DT40 TDP1 CPT = qHTS for Inhibitors of human tyrosyl-DNA phosphodiesterase 1 (TDP1): qHTS in cells in presence of CPT; chicken DT40 Tdp1-/-;hTDP1 cells + 20 nM CPT, ATP luminescence, 48 h; Potency, µM (highest dose often 46.2 µM), for inactives: top-dose activity change, negative = growth inhibition, usual class: inhibitors; 12% of 420,000 active; note: potency is the fitted concentration of half-maximal effect; % is set by controls: 0 for no effect and ±100 for the full control effect; nearly all actives have a fitted effect of over 55% in size
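Cell growth measured by CellTiter-Glo luminescence after a minimum 48 h, 37 C compound exposure with 20 nM CPT in Tdp1-knockout DT40 cells stably expressing hTDP1, seeded 400/well; qHTS titration format.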
IL-1B inflam inh = qHTS for Inhibitors of Inflammasome Signaling: IL-1-beta AlphaLISA Primary Screen; activity change, % at 57.5 µM; 4.7% of 360,000 active; THP-1 LPS/ATP IL-1B secretion, AlphaLISA, 16 h; stronger effect = lower value; in the data active = activity change below about -50%; inconclusive = mostly about -30% to -49%; note: % is set by controls: 0 for no effect and ±100 for the full control effect
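Secreted IL-1B measured by AlphaLISA bead assay after 16 h compound exposure of THP-1 cells; compounds (final up to 57.5 uM) added 1 h before LPS (250 ng/mL) and ATP (1.25 mM) stimulation; lower signal means less secretion.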
DT40 TDP1 no CPT = qHTS for Inhibitors of human tyrosyl-DNA phosphodiesterase 1 (TDP1): qHTS in cells in absence of CPT; DT40 Tdp1-/- hTDP1 cells, no CPT, ATP luminescence, 48 h; Potency, µM (series often up to 46.2 µM), for the others: top-dose activity change, negative = growth inhibition, most hits filed as inhibitors; 15% of 420,000 active; AID 686978, 2013; note: potency is the fitted concentration of half-maximal effect; % is set by controls: 0 for no effect and ±100 for the full control effect; nearly all actives have a fitted effect of over 55% in size
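Growth kinetics read by CellTiter-Glo luminescence after ≥48 hr at 37 °C. Cells: DT40 Tdp1-/- stably carrying human TDP1, 400 per well, compound exposure in the absence of CPT (DMSO vehicle).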
DRD3 agonist = qHTS of D3 Dopamine Receptor Agonist: qHTS | D(3) dopamine receptor (Homo sapiens), P35462 | D3R DiscoveRx beta-arrestin cells, luminescence, 90 min | max activation, % | 0.58% of 410,000 active; in the data active = max activation above about 30%; note: 0% is about no effect
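Agonist mode: compounds and dopamine controls were applied to plated cells for 90 min at 37 degrees C after an overnight attachment at 1500 cells/well. Luminescent read-out followed 30 - 60 minutes at room temperature with DiscoveRx detection reagent.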
ClpP mod = qHTS Assay for Activators of ClpP | purified B. subtilis ClpP, FRET peptide cleavage, 20 min | Potency, µM (doses to about 57.5 µM), for the others: at the highest dose activity change, negative = active | 1.9% of 340,000 active | AID 651965, 2013; active = well fitted falling curve with a large enough effect; inconclusive = small, poorly fitted or top-dose-only effect; inactive = no such curve, though single readings can be large or run the other way; note: potency is the fitted concentration of half-maximal effect; the source files actives as falling curves though it sought activators and does not explain the sign; nearly all actives have a fitted effect of over 65% in size
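FRET quenching reversal measured ClpP activation: 10 microg/mL B. subtilis ClpP at pH 8 with the FRET-FV decapeptide, read at 430 nm after 320 nm excitation. The 20-min minus 0-min signal was scaled between DMSO/no-enzyme wells and ADEP (5.8 microM final).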
* marks the source's active call; other numbers are inactive results; ? = inconclusive; nt = no result given; [ ] = dose if it differs, or a comment. A selection: hits, their analogues and other compounds. The true share with any hit is near 21%. Unless noted, calls come from the whole dose curve; as a rule, active = well fitted inhibition curve with a large enough effect; inconclusive = small, poorly fitted or top-dose-only effect; inactive = flat fitted curve, though single readings scatter.

SMILES	DRD3 antagonist	DT40 TDP1 CPT	IL-1B inflam inh	DT40 TDP1 no CPT	DRD3 agonist	ClpP mod
CC(C(=O)c1c[nH]c2ccccc12)N1CCc2ccccc2C1 (stereo unspecified)	-26	16µM*	26	?	-2	-1%
CN(C)C(=O)Oc1ccc(Cl)c2cccnc12	14	6%	8	-18%	-1	nt
CN1C2CCC1C(C(=O)O)C(O)C2 (stereo unspecified)	-21	-22%	-10	-11%	-9	-2%
O=c1c2ccccc2nc(-c2ccoc2)n1-c1ccccc1Cl	-3	21µM*	-17	16µM*	0	-3%
CCCCOP(=O)(c1ccc(N(C)C)cc1)C(Nc1ccccc1)c1ccccc1 (stereo unspecified)	15	15µM*	-96*	21µM*	4	-4%
CCN(CC)C(=O)c1ccc(NC(=O)Cn2nc(-c3ccc(C)cc3)c3ccccc3c2=O)cc1	nt	3%	nt	-20%	3	-1%
CN(C)CCc1ccc(O)cc1	nt	-18%[9.04 µM]	nt	-12%[9.04 µM]	25	nt
O=C(CNC(=O)c1cccs1)NCC(=O)OCC(=O)c1ccc([N+](=O)[O-])cc1	-27	18µM*	0	?	6	nt
OC(c1ccccc1)(c1ccccc1)C1CN2CCC1CC2 (stereo unspecified)	-70*	?	-26	?	0	?
Cc1ccc(C(C)C)c(OCC#CCN2CCCC2)c1	?	-28%	0	?	0	1%
CC(Sc1ncnc2sccc12)C(=O)Nc1ccc(S(=O)(=O)N2CCOCC2)cc1 (stereo unspecified)	7	?	15	-33%	-3	-1%
COP(=O)(OC)C(NC(=O)/C=C/c1ccccc1)C(Cl)(Cl)Cl (stereo unspecified)	3	0%	?	-24%	-6	nt
COC(=O)CNC(=O)c1cn(CCC#N)nc1-c1ccc(F)cc1	15	8%	18	6%	3	nt
CCCCCCC[n+]1ccc(-c2cc[n+](CCCCCCC)cc2)cc1	-2	0.65µM*	-5	0.65µM*	-14	-2%
COc1ccccc1OCCCn1cc(C(C)=O)c2ccccc21	-19	?	21	18µM*	-7	nt
COc1ccccc1N1C(=O)NC(=O)/C(=C/c2ccc([N+](=O)[O-])s2)C1=O	7	8.2µM*	-62*	15µM*	4	1%
Cc1cccc(N2C(=O)/C(=C/N3CCN(C(=O)c4ccco4)CC3)C(=O)NC2=S)c1	24	3%	1	7%	-8	16µM*
COc1ccc(OC)c(NC(=O)Cn2cc(C(=O)c3ccccc3F)c3ccccc32)c1	nt	?	nt	23µM*	1	-4%
COc1ccc(/C=C2/C(=O)NC(=O)N(c3ccccc3)C2=O)cc1CN1C(=O)c2ccccc2C1=O	20	?	23	?	-3	1%
COc1ccc(NC(=O)CCc2nc(C3=CCN(Cc4cccc(Cl)c4)CC3)no2)c(OC)c1	nt	5.8µM*	nt	18µM*	1	-5%
CC(=O)O[C@@]12CO[C@@H]1C[C@H](O)[C@@]1(C)C(=O)[C@H](O)C3=C(C)[C@@H](O)C[C@@](O)([C@@H](OC(=O)c4ccccc4)C12)C3(C)C (stereo partly specified)	-2	9.2µM*	5	9.2µM*	-11	-2%
COCCCn1c(N)c(C(=O)NCCC(C)C)c2nc3ccccc3nc21	10	?	-53*	?	1	32µM*
CNC(=O)Oc1cccc2c1OC(C)(C)O2	-2	?	-1	?	-3	nt
COc1ccc(CC2(CCc3ccncc3)C(=O)NC(=O)NC2=O)cc1OC	-12	-18%	14	-18%	2	-2%
C=CCN1CC[C@]23CCCC[C@H]2[C@H]1Cc1ccc(O)cc13	nt	2%	nt	?	-19	nt
SMILES	DRD3 antagonist	DT40 TDP1 CPT	IL-1B inflam inh	DT40 TDP1 no CPT	DRD3 agonist	ClpP mod
COC(=O)C1=C(c2ccc3ccccc3c2)C[C@@H]2CC[C@H]1N2C(=O)NCCCOC(C)C	-3	?	7	15µM*	0	-1%
NC(=O)c1cc([N+](=O)[O-])cc([N+](=O)[O-])c1	4	?	27	?	3	1%
CCc1c(C(=O)OC)ncc2[nH]c3cc(OC)c(OC)cc3c12	nt	8.2µM*	nt	6.5µM*	nt	nt
Cc1cccc(C2=NN(c3ccc(Br)cc3)[C@@H](C(=O)N3CCOC3=O)[C@@H]2c2ccc([N+](=O)[O-])cc2)c1	0	?	-20	?	2	-1%
CN(C)C(=O)Oc1ccc(-c2cn3cc(Cl)ccc3n2)cc1	0	?	-12	?	-7	?
NNCc1cccc(O)c1	0	?	13	?	-15	0%
CCCC(C)CC1(CCO)C(=O)NC(=S)NC1=O (stereo unspecified)	3	-13%	17	-6%	2	nt
CCOc1ccc(-n2c(-c3cccs3)nc3ccccc3c2=O)cc1	-5	?	22	?	-1	nt
CSCCC(c1nnnn1-c1ccc2c(c1)OCCO2)N1CCC2(CC1)C(=O)NCN2c1ccccc1 (stereo unspecified)	-3	?	0	?	8	-10%
CN1Cc2c(c(C#N)c(N)n(C)c2=S)CC1(C)C	-2	?	1	9%	5	5%
C[C@H]1[C@@H](OC(=O)CCC(=O)O)O[C@@H]2OC3(C)CC[C@H]4[C@H](C)CC[C@@H]1[C@@]24OO3	nt	0.12µM*	nt	0.11µM*	11	nt
CCCCC(F)(F)[C@@]1(O)CC[C@H]2[C@@H](CC(=O)[C@@H]2CCCCCCC(=O)O)O1	nt	?	nt	?	2	nt
Cc1cccc(C)c1-n1nnnc1C(CCc1ccccc1)N1CCC(n2c(=O)[nH]c3ccccc32)CC1 (stereo unspecified)	59	5.8µM*	3	5.8µM*	5	1%
